Among all 400,000 compounds or so, about 2,100 (0.53%) were called active. Inconclusive results (about 14%) are left out. No rule for the calls is given here. This excerpt belongs to a sample that is enriched for actives.

The target in this assay is Ataxin-2 (Homo sapiens) (UniProt Q99700). Briefly: qHTS for Inhibitors of ATXN expression. In kind it is functional.
Chain of Ataxin-2 (Homo sapiens) (Q99700 whole entry): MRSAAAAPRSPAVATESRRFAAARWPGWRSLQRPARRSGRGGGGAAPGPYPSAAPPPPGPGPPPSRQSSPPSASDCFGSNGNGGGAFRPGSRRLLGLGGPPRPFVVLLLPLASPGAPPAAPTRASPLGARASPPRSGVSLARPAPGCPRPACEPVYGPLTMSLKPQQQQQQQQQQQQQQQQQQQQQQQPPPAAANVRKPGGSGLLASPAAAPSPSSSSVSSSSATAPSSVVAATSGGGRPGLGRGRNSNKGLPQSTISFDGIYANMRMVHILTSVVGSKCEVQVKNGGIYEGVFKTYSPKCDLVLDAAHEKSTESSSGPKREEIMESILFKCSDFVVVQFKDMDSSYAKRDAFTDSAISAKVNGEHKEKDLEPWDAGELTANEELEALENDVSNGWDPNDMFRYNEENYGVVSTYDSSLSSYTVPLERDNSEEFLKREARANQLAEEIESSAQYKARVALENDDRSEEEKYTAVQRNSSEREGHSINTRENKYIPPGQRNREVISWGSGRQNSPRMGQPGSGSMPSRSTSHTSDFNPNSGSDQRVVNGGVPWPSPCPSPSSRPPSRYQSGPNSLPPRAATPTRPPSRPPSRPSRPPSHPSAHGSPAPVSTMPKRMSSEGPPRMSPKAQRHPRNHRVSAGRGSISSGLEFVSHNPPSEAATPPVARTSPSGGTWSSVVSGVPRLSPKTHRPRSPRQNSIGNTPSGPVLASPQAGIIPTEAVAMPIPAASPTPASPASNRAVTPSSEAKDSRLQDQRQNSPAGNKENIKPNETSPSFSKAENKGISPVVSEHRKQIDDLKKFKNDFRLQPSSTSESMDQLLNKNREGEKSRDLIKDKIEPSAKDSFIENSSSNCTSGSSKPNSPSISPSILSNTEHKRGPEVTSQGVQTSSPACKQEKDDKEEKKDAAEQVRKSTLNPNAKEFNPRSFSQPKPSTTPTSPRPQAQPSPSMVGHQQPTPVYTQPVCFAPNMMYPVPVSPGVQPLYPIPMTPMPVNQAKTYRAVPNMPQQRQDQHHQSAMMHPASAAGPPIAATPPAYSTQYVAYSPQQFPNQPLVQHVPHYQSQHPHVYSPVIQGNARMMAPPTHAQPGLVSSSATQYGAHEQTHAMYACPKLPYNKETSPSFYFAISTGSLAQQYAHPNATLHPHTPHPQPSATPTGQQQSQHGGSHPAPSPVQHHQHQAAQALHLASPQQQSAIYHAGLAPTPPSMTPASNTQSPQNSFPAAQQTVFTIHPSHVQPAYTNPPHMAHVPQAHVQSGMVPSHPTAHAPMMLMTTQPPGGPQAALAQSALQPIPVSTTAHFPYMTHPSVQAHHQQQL
On to `COc1cccc2c1C(=O)c1c(O)c3c(c(O)c1C2=O)C[C@](O)(C(=O)CO)C[C@H]3O[C@@H]1C[C@H](N)[C@H](O)[C@H](C)O1`, for which the Potency is 0.794 µM (active).
Consider `CC(C)N1C(=O)S/C(=C\c2ccc(-c3ccc(Cl)c(C(=O)O)c3)o2)C1=O`, for which the Potency entry is “inactive”.
To `CSC1=NCCN1S(=O)(=O)c1ccc(F)cc1` belongs “inactive”; to `COc1ccc(NS(=O)(=O)c2cccc(C(=O)NN=C(C)c3ccco3)c2)cc1`, “inactive”; to `O=c1[nH][nH]c(=O)c2c(NS(=O)(=O)c3ccccc3)cccc12`, “inactive”.
Take `Cc1nccc2cc3[nH]c4ccccc4c3cc12`: the Potency result is “inactive”.
As for `CC[n+]1c(/C=C2/C=C(C)CC(C)(C)C2)sc2ccc(OC)cc21`, the Potency is 39.8 µM (active).
As to `Cc1ccc(SSc2cc(C)ccc2N)c(N)c1`, the Potency is 17.8 µM (active).
On to `CCOc1ccc2nc(N3CCCN(C(=O)Nc4ccccc4C)CC3)c(C#N)cc2c1`, for which the Potency result was “inactive”.
On to `CCOC(=O)c1c(C)oc2c1c(C(c1ccccc1)N1CCOCC1)c(O)c1ccccc12` (stereo unspecified), for which the Potency was 39.8 µM (active).
As to `COc1cc(C(=O)N/N=C/c2sc(N3CCOCC3)nc2-c2ccccc2)cc(OC)c1OC`, the Potency entry was “inactive”.
As to `Clc1ccc(C2=CC(c3ccco3)n3ncnc3N2)cc1` (stereo unspecified), the Potency result is “inactive”.
With `O=C(CSc1cccc2cccnc12)N/N=C/c1cccnc1` the figure was 39.8 µM (active); with `COc1cccc2c1C(=O)c1c(O)c3c(c(O)c1C2=O)CC(O)(C(=O)CO)CC3OC1CC(N(C)C)C(O)C(C)O1` (stereo unspecified), 1.19 µM (active); with `Cc1ccc2[nH]c3c(c2c1)SC(C)(C)CC3=O`, “inactive”.
To `Cc1cccn2cc(-c3cc4ccccc4oc3=O)nc12` belongs “inactive”; to `CCCc1sc(N/N=C/c2ccccn2)nc1-c1ccc(Br)cc1`, 17.8 µM (active).
To `COCCNc1cc(C)nc2cc(-c3ccc(C)cc3)nn12` belongs “inactive”; to `CC(=O)C(=Cc1ccc(-c2ccccc2)cc1)C(=O)c1ccccc1`, 28.2 µM (active); to `c1ccc(N2CC3COc4ccccc4C3=N2)cc1` (stereo unspecified), “inactive”.
Consider `Cc1nc2c(ncn2-c2ccccc2)c(=O)n1NC(=O)CN1CCCC1`, for which the Potency entry is “inactive”.
Take `CN(C)c1nc(NCc2ccccc2)nc(N/N=C/c2ccc(Cl)cc2Cl)n1`: the Potency result was “inactive”.
Turning to `O=C(c1cc([N+](=O)[O-])cc([N+](=O)[O-])c1)N1CCN(Cc2ccc3c(c2)OCO3)CC1`, the Potency entry was “inactive”.
As to `CC(=NNc1nc2ccccc2s1)c1ccncn1`, the Potency is 10 µM (active).
With `Cc1noc(/C=C/Nc2ccc(F)cc2F)c1[N+](=O)[O-]` the entry was “inactive”; with `O=C(COc1ccc(Br)cc1)N1CCc2ccccc21`, “inactive”.
Consider `O=c1c2ccccc2oc2ccc(C#CC3(O)CCCCC3)cc12`, for which the Potency is 28.2 µM (active).
Consider `CC1C(C#N)=C(SCC(N)=O)N=C2CC(C)(C)CC(O)=C21` (stereo unspecified), for which the Potency result is “inactive”.
With `Cc1ccc(/C=N/Nc2nc3ccccc3s2)o1`, the Potency entry is “inactive”.
With `Oc1nc2ccccc2nc1-c1c[nH]c2ccccc12`, the Potency result was “inactive”.
With `COC(=O)c1ccccc1SCC(=O)Nc1ccc(N2CCOCC2)cc1`, the Potency entry was “inactive”.
In the case of `COCCCNc1c(O)nc2cccc3c2c1-c1ccccc1C3=O`, the Potency entry was “inactive”.
Consider `CCOc1ncccc1C(=O)NC(C)CCc1ccccc1` (stereo unspecified), for which the Potency result is “inactive”.
To `CCO/C=C1/C(=O)N(c2ccccc2OC)C(=O)c2ccccc21` belongs “inactive”; to `COc1ccc(NC(=O)Cn2c(SCc3cc(C)ccc3C)nc3ccncc32)c(OC)c1OC`, 39.8 µM (active).
As for `O=[N+]([O-])c1cc2c(cc1/C=N/n1cnnc1)OCO2`, the Potency entry was “inactive”.
For `COc1ccccc1-c1cc(SC)c(C#N)c(=O)o1`, the Potency was 35.5 µM (active).
As for `COc1ccc(-c2noc(CSc3nnc(Cc4ccccc4)n3-c3ccc(F)cc3)n2)cc1`, the Potency is 39.8 µM (active).
With `COc1cc(OC)c2cc(C(=O)N/N=C/c3ccccc3O)[nH]c2c1` the entry was “inactive”; with `COc1ccc(C(=O)c2sc3nc(C)cc(-c4cccs4)c3c2N)cc1OC`, “inactive”.
To `COc1cc2ccccc2nn1` belongs “inactive”; to `Nc1c(C(=O)CSc2nnc(Nc3ccc(F)cc3)s2)c(=O)[nH]c(=O)n1C1CC1`, “inactive”.
For `CN(C)c1ccc(C(C[N+](=O)[O-])c2c(N)n(C)c(=O)n(C)c2=O)c(F)c1C#N` (stereo unspecified), the Potency is 25.1 µM (active).
With `O=[N+]([O-])c1cc(C(F)(F)F)cc([N+](=O)[O-])c1NCCN=C(S)Nc1ccc(Cl)c(Cl)c1` the figure was 39.8 µM (active); with `COC(=O)c1c(C)nc2nonc2c1N`, “inactive”.
As for `CCCCC[C@@H](C)N1C[C@H](COCc2ccccc2)Oc2cc(N3CCC[C@H]3CO)ccc2S1(=O)=O`, the Potency is 10 µM (active).
For `CC1CC(C)(C)N=C(S)N1CCC(=O)N1CCN(c2ccccc2)CC1` (stereo unspecified), the Potency result is “inactive”.
Take `Cc1ccc(Cn2ncc(Cl)c(Cl)c2=O)cc1`: the Potency was 39.8 µM (active).
With `CCO/C(O)=C1/C(CC)=Nc2ccccc2N=C1NS(=O)(=O)c1cccc(C(C)=O)c1` the entry was “inactive”; with `Cc1ccc2[nH]c3c(c2c1)CCCC3NCCO` (stereo unspecified), “inactive”; with `CCN1C(=O)c2cccc3c(Cl)ccc(c23)C1=O`, “inactive”.
With `CN1CCc2c(sc3c2C(=O)NC(c2ccc(-c4cccc(Cl)c4)o2)N3)C1` (stereo unspecified) the entry was “inactive”; with `CN(c1ccccc1)S(=O)(=O)c1ccc(Cl)c(C(=O)Nc2nn[nH]n2)c1`, “inactive”.
To `Cc1ccccc1OCC(=O)Nc1cccc(Cl)c1C` belongs “inactive”; to `COC(=O)c1c(NC(=S)NC(=O)c2ccco2)sc2c1CCCC2`, “inactive”.
Consider `O=C(NC1CC1)c1cccc(S(=O)(=O)N2CCOCC2)c1`, for which the Potency entry is “inactive”.
With `CC(=O)C1=C(C)NC(SCC(=O)Nc2nc3ccccc3s2)=C(C#N)C1c1ccc(Cl)cc1` (stereo unspecified) the entry was “inactive”; with `COc1ccccc1NC(=O)c1sc2nc(-c3ccco3)ccc2c1N`, “inactive”.
To `Oc1c(Cl)cc(Cl)cc1/C=N/c1nc(-c2ccc(Cl)cc2)cs1` belongs “inactive”.
To `CC(C)CC(=O)NC(=S)Nc1nc(-c2ccc(Cl)cc2)cs1` belongs “inactive”; to `COc1ccc(C(=O)COC(=O)c2sc(C)nc2C)cc1OC`, “inactive”.
Regarding `CCOc1cccc2sc(NN)nc12`, the Potency entry is “inactive”.
In the case of `C=CCN1C(=O)[C@@H]2Cc3c([nH]c4ccccc34)C(c3cc(OC)c(OC)c(OC)c3)N2C1=S` (stereo partly specified), the Potency result was “inactive”.
Consider `CCOc1ccc(S(=O)(=O)[N-]c2nc3ccccc3nc2-[n+]2ccc(NC(=O)c3cccs3)cc2)cc1`, for which the Potency entry is “inactive”.
Take `Cc1ccc2nc3c(cc(C(=O)NCC4CCCO4)c(=N)n3C(C)C)c(=O)n2c1` (stereo unspecified): the Potency entry was “inactive”.
To `Cn1c(=O)c2c(nc(Oc3cccc(Br)c3)n2C)n(C)c1=O` belongs “inactive”.

The record behind these values is ChEMBL document CHEMBL1201862, “PubChem BioAssay data set” (2004).
